# Columns and labels:
# [1] = target: T1, Ephrin type-A receptor 3 (Homo sapiens) (UniProt P29320); settings: at 10 µM
# T1 sequence (whole entry): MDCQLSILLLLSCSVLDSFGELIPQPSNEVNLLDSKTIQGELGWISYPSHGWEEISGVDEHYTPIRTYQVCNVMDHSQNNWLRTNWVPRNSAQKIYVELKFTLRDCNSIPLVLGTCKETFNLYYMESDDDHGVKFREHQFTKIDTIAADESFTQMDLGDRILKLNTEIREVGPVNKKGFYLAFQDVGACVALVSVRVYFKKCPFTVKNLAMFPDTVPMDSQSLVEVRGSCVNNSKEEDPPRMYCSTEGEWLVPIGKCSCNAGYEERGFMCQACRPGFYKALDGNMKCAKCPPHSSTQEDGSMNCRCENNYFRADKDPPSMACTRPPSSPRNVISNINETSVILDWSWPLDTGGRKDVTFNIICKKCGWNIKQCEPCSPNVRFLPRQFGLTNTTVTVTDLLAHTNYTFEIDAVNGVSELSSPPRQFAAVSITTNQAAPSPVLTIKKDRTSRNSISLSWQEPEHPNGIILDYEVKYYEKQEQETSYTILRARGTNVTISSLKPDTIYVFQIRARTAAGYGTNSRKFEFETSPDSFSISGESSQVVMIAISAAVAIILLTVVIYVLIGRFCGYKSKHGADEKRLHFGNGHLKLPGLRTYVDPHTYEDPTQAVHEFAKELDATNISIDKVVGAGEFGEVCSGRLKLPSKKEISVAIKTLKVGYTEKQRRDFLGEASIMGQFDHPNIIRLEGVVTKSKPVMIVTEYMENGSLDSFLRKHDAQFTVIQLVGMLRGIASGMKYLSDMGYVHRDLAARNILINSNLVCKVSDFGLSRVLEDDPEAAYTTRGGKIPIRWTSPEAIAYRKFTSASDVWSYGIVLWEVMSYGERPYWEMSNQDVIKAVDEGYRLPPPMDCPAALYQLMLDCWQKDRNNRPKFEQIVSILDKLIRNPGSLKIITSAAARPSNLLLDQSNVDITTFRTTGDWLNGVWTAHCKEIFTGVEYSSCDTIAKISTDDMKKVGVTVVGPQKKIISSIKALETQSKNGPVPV
# [2] = target: Ephrin type-A receptor 4 (Homo sapiens) (UniProt P54764); settings: at 1 µM
# Sequence of Ephrin type-A receptor 4 (Homo sapiens) (P54764 whole entry): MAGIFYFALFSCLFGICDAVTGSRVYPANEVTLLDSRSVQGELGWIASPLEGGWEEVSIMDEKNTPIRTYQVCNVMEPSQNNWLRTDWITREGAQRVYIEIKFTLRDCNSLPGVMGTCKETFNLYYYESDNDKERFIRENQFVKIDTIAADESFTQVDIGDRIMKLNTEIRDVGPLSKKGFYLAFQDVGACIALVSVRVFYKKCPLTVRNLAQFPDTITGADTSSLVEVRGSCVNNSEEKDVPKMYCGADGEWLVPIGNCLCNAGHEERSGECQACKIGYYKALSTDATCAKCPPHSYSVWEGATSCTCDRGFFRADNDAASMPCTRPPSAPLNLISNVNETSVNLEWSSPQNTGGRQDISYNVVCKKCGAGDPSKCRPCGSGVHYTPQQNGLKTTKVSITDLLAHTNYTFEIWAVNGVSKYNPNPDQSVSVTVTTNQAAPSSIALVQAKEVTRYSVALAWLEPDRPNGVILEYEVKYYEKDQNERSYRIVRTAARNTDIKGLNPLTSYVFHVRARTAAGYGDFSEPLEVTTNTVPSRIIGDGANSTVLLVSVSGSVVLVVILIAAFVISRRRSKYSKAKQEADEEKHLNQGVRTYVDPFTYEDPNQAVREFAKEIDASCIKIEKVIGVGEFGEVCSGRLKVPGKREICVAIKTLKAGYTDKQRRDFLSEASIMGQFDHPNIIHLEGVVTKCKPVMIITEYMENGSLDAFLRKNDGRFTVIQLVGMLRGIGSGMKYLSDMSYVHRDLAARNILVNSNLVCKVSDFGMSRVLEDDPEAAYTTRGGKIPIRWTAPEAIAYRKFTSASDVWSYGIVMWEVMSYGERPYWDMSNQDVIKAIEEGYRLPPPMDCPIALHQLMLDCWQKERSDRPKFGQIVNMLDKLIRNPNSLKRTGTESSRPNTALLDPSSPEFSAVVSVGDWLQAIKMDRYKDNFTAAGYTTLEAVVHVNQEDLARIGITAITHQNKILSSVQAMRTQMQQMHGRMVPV
# [3] = target: Ephrin type-A receptor 4 (Homo sapiens) (UniProt P54764); settings: at 10 µM
# [4] = target: Ephrin type-A receptor 5 (Homo sapiens) (UniProt P54756); settings: at 1 µM
# Sequence of Ephrin type-A receptor 5 (Homo sapiens) (P54756 whole entry): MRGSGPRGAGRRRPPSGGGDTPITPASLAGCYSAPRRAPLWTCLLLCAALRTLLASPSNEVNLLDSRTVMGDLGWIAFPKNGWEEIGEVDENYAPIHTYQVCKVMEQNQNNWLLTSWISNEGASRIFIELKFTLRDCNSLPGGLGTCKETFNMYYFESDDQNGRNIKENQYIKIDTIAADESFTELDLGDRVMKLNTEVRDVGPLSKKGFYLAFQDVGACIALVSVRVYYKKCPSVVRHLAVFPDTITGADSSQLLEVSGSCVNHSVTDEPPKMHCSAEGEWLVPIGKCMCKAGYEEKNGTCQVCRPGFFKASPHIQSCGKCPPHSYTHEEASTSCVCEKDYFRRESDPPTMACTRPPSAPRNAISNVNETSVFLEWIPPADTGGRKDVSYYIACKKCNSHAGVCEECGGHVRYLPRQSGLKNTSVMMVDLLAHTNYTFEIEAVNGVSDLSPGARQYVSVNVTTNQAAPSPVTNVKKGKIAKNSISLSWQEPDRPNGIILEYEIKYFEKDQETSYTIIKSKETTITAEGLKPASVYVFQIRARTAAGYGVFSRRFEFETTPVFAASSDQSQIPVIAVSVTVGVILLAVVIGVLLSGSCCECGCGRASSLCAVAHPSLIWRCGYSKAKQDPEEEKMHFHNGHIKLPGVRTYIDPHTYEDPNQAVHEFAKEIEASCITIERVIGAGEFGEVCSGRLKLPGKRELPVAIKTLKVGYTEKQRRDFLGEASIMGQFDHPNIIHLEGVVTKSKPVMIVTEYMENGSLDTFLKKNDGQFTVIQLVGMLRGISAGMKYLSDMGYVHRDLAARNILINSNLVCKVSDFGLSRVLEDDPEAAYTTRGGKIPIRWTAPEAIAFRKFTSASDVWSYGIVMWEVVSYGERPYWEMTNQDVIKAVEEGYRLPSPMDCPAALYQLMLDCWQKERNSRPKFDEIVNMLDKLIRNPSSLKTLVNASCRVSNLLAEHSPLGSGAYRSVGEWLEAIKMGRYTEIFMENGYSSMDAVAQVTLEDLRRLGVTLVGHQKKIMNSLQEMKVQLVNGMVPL
# [5] = target: Ephrin type-A receptor 5 (Homo sapiens) (UniProt P54756); settings: at 10 µM
# [6] = target: Ephrin type-A receptor 7 (Homo sapiens) (UniProt Q15375); settings: at 1 µM
# Sequence of Ephrin type-A receptor 7 (Homo sapiens) (Q15375 28-998 limits assumed): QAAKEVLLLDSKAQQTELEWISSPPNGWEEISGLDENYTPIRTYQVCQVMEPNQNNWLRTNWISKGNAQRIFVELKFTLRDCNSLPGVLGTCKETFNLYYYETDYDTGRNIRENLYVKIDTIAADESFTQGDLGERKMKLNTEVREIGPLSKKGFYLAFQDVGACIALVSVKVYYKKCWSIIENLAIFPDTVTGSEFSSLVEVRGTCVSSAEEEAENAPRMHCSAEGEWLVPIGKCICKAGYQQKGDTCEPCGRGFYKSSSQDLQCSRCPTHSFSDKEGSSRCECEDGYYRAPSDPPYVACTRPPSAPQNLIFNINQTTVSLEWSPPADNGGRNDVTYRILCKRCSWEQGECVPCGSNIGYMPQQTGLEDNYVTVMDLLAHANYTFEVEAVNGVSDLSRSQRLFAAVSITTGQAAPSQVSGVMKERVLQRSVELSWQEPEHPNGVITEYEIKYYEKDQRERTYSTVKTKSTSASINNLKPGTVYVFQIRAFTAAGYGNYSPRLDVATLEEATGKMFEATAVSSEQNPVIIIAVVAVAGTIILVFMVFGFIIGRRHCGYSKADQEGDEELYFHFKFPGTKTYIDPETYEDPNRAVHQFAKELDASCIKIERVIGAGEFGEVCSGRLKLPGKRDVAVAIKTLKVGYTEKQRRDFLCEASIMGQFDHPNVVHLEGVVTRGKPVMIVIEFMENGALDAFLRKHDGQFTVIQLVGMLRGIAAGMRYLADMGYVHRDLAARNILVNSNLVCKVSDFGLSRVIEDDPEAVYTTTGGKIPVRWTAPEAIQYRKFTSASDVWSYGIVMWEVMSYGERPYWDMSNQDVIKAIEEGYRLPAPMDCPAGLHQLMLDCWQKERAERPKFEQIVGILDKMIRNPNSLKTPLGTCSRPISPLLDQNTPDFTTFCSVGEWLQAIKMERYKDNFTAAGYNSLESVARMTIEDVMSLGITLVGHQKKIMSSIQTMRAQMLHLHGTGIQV
# [7] = target: Ephrin type-A receptor 7 (Homo sapiens) (UniProt Q15375); settings: at 10 µM
# [8] = target: T2, Ephrin type-A receptor 8 (Homo sapiens) (UniProt P29322); settings: at 1 µM
# T2 sequence (whole entry): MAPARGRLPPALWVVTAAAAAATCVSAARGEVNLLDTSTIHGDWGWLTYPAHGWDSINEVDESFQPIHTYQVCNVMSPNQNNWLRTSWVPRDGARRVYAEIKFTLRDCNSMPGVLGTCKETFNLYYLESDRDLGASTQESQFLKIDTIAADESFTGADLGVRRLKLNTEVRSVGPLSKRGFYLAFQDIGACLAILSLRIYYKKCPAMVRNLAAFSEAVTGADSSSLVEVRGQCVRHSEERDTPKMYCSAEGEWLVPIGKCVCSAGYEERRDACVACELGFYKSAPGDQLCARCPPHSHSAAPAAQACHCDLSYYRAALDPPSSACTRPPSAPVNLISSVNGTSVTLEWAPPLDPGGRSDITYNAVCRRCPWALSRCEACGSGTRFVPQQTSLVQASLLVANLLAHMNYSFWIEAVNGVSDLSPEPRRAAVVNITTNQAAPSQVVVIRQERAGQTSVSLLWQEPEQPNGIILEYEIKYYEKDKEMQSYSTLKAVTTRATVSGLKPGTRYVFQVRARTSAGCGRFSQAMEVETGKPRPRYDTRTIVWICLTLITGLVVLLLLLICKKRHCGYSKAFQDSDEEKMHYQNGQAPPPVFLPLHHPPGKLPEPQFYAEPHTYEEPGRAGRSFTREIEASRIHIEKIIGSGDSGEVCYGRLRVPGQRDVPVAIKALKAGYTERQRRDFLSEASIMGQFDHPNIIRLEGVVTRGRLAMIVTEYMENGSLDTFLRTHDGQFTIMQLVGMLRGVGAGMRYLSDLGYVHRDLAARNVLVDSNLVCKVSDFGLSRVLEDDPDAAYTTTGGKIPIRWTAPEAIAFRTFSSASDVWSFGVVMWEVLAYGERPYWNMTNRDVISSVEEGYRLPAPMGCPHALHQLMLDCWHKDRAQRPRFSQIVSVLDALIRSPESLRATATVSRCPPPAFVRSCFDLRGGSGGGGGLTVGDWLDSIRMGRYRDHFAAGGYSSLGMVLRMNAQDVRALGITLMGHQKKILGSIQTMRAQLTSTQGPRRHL
# [9] = target: T2, Ephrin type-A receptor 8 (Homo sapiens); settings: at 10 µM
# [10] = target: T3, Ephrin type-B receptor 1 (Homo sapiens) (UniProt P54762); settings: at 1 µM
# T3 sequence (whole entry): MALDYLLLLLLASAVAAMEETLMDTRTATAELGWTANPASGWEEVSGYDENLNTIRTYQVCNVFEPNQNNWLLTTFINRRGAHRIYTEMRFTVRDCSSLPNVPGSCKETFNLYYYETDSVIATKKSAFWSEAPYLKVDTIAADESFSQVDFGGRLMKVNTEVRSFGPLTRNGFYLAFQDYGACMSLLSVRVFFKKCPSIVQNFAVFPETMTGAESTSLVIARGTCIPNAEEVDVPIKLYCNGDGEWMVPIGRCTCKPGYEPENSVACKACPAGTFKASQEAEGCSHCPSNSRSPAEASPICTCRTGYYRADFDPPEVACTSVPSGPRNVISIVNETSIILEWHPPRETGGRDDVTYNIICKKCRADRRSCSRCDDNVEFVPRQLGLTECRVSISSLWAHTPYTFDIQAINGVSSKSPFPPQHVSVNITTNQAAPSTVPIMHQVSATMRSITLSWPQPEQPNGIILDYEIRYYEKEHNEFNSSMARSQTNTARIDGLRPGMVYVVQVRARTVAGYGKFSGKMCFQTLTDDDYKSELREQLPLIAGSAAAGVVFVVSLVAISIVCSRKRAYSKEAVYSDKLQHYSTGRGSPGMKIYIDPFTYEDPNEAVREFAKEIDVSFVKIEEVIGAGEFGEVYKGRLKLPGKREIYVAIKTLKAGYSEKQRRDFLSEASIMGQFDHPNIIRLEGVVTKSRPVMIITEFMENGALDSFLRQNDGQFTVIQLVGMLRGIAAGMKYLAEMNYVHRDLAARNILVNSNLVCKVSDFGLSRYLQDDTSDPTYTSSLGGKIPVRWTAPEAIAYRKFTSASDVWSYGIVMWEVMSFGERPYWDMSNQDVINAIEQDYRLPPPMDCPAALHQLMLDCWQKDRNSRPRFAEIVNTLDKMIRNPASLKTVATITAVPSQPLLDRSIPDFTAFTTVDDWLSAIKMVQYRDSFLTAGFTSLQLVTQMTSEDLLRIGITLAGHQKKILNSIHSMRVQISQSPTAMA
# [11] = target: T3, Ephrin type-B receptor 1 (Homo sapiens); settings: at 10 µM
# [12] = target: T4, Ephrin type-B receptor 3 (Homo sapiens) (UniProt P54753); settings: at 1 µM
# T4 sequence (whole entry): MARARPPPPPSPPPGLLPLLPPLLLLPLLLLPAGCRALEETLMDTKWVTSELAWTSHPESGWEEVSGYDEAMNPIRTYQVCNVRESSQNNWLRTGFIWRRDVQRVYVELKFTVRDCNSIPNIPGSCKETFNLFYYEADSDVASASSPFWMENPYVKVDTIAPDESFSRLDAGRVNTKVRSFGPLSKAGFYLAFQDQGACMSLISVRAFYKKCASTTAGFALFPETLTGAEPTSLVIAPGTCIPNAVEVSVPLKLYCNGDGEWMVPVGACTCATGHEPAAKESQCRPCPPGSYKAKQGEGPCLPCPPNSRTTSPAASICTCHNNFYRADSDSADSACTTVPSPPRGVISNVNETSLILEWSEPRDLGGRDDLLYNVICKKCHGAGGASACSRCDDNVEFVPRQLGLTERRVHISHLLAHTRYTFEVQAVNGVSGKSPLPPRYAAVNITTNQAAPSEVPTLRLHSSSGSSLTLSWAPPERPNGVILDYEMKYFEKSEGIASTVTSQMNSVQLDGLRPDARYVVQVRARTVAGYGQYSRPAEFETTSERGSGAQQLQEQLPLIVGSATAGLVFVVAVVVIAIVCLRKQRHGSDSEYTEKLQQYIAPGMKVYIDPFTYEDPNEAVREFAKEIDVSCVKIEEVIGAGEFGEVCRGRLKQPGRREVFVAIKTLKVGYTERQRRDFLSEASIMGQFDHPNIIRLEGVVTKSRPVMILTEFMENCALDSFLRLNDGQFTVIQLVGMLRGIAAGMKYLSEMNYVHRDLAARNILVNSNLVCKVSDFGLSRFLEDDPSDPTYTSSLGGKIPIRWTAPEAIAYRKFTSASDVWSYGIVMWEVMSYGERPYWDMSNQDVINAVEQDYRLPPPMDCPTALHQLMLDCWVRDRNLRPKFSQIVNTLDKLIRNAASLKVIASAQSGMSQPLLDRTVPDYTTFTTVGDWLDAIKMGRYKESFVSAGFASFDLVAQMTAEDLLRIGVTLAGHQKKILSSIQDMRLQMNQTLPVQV
# [13] = target: T4, Ephrin type-B receptor 3 (Homo sapiens); settings: at 10 µM
# [14] = target: T5, Ephrin type-B receptor 4 (Homo sapiens) (UniProt P54760); settings: at 1 µM
# T5 sequence (whole entry): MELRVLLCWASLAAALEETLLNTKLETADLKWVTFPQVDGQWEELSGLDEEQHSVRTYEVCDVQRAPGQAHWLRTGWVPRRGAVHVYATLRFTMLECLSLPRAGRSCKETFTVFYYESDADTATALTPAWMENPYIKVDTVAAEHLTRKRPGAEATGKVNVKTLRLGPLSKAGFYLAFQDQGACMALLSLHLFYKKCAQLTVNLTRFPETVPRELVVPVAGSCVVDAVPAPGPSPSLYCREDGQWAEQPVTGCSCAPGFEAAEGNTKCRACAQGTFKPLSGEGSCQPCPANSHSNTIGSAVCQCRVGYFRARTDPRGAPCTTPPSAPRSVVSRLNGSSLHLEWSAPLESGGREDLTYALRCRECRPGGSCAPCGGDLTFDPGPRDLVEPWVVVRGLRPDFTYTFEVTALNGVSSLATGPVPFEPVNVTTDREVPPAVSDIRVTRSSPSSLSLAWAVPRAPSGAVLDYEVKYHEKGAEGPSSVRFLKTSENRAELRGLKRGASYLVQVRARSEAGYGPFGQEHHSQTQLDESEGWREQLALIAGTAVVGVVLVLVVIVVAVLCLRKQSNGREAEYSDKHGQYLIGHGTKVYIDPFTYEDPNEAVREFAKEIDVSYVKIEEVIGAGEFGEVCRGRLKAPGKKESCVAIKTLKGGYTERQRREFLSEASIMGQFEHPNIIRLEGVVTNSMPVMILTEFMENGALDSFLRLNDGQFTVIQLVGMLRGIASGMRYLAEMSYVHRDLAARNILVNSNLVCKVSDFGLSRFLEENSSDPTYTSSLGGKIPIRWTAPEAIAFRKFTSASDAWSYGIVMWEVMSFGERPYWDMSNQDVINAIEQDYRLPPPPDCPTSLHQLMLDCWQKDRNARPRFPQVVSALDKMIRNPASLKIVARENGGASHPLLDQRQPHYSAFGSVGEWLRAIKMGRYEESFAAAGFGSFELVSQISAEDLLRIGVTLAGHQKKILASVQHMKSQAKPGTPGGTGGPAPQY
# [15] = target: T5, Ephrin type-B receptor 4 (Homo sapiens); settings: at 10 µM
# [16] = target: Receptor tyrosine-protein kinase erbB-4 (Homo sapiens) (UniProt Q15303); settings: at 10 µM
# [17] = target: Focal adhesion kinase 1 (Homo sapiens) (UniProt Q05397); settings: at 1 µM
# Sequence of Focal adhesion kinase 1 (Homo sapiens) (Q05397 2-1052 limits assumed): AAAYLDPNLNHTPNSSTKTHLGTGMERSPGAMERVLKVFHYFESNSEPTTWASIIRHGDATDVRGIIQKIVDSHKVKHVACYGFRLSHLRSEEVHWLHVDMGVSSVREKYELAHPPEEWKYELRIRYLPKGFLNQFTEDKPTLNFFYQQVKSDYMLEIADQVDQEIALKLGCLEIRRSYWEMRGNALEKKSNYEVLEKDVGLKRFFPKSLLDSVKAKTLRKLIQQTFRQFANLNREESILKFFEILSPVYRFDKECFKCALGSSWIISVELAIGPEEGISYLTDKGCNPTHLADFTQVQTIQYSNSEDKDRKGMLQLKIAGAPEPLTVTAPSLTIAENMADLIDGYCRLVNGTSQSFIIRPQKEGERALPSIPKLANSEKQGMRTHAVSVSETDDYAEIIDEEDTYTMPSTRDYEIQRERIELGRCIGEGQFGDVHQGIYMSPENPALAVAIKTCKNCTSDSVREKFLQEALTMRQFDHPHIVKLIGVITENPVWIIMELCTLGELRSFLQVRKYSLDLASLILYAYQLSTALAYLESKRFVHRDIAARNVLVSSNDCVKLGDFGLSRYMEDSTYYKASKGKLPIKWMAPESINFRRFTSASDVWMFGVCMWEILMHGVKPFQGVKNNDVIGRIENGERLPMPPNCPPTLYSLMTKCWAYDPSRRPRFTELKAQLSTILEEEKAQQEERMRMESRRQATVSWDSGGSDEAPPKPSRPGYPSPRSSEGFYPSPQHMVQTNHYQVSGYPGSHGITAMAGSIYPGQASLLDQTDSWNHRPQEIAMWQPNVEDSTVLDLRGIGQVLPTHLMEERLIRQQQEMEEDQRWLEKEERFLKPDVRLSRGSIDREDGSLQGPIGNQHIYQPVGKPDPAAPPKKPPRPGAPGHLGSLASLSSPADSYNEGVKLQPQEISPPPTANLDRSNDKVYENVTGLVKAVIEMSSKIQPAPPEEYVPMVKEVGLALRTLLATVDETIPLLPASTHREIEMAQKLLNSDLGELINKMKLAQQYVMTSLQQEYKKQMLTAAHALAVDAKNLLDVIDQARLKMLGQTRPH
structure (smiles),measurement,setting,value
COc1cc(OC)c(/C=C2\C(=O)Nc3ccccc32)c(OC)c1,residual activity,[1],84%
same,residual activity,[2],103%
same,residual activity,[3],105%
same,residual activity,[4],128%
same,residual activity,[5],101%
same,residual activity,[6],94%
same,residual activity,[7],94%
same,residual activity,[8],95%
same,residual activity,[9],84%
same,residual activity,[10],100%
same,residual activity,[11],88%
same,residual activity,[12],124% (inactive)
same,residual activity,[13],107%
same,residual activity,[14],86%
same,residual activity,[15],82%
same,residual activity,[16],106%
same,residual activity,[17],92%
